Screening data as filed in PubChem BioAssay.
SW480 rerep = induces DNA re-replication in SW480 colon adenocarcinoma cells; hit rate 1.8% among 340,000; Potency, µM (top dose mostly 46.1 µM), for inactives: at the top dose re-replication activation, usual class: activators; AID 624297; SW480 DNA re-replication, Hoechst DNA content imaging, 48 h; further: % of control where 0% means no effect; nearly all actives have a fitted effect of over 55% in size
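Quantitative HTS format with DMSO vehicle controls; 48 hr drug incubation at 37 C, then 40 min Hoechst staining and scanning imager measurement at 405 nm excitation.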
RORg inh = inhibitors of mouse ROR gamma transcriptional activity; AID 2551; Drosophila S2 Gal4-RORgamma UAS-luciferase reporter, 20 h; Potency, µM (doses to about 53.6 µM), inactives show at the highest dose activity change, negative = inhibition, usual class: inhibitors; hit rate 5.4% among 310,000; further: on the % scale 0 is the no-effect control and ±100 the full control effect; nearly all actives have a fitted effect of over 60% in size
Target sequence (P51450 whole entry, looked up, the tested form may be a part): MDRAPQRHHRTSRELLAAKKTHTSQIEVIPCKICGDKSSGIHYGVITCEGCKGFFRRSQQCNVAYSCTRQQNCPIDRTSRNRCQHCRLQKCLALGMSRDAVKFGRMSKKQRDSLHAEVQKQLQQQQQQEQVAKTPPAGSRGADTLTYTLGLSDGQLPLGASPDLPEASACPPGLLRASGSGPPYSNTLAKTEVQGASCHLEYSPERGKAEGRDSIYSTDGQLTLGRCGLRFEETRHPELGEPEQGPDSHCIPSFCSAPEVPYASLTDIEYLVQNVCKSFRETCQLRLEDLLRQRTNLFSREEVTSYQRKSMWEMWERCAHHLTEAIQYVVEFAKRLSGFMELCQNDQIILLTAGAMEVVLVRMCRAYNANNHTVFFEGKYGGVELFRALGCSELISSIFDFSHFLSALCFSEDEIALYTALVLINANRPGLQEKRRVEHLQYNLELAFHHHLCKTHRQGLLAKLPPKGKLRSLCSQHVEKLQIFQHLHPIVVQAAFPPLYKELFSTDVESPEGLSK
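Schneider cells (Drosophila), stable Gal4 DBD–ROR gamma + UAS-luc; 1 hr cmpd preincubation; Cu2+ induction 700 uM final; 20 hr ambient; luminescence.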
KB-3-1 cytotox = KB-3-1 parental cell cytotoxicity; hit rate 1.4% among 400,000; KB-3-1 viability, CellTiter-Glo ATP luminescence, 72 h; AID 1347075; Potency, µM (top dose mostly 46.1 µM), usual class: cytotoxic; further: on the % scale 0 is the no-effect control and ±100 the full control effect; nearly all actives have a fitted effect of over 60% in size
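Here the drug-naive KB-3-1 line serves as comparator for MDR sub-line selectivity; cells received compound titrations, 72 h at 37 °C, then CellTiter-Glo readout.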
KB-V1 MDR tox = KB-V1 MDR subline cytotoxicity; KB-V1 MDR cells viability, CellTiter-Glo, 72 h; Potency, µM (doses to about 46.1 µM), actives largely listed as cytotoxic; hit rate 3.4% among 400,000; further: on the % scale 0 is the no-effect control and ±100 the full control effect; nearly all actives have a fitted effect of over 60% in size
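In this primary screen, KB-V1 cells overexpressing P-gp are incubated with library compounds (lowest to highest concentration) for 72 h at 37 degrees C before a luminescent ATP viability read.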
VP16 counter = counter-screen for ROR gamma inhibitors: Gal4-VP16 reporter. Drosophila S2 Gal4-VP16 UAS-luciferase, luminescence, 20 h. Potency, µM (top dose mostly 53.6 µM), inactives show at the highest dose activity, negative = inhibition, usual class: inhibitors. hit rate 3.5% among 310,000. AID 2546;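 further: Gal4-VP16 expression switched on by copper sulfate through the metallothionein promoter; on the % scale 0 is the no-effect control and ±100 the full control effect; nearly all actives have a fitted effect of over 50% in size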
MCF10A rerep = inducers of DNA re-replication in MCF 10A breast cells; MCF 10A DNA re-replication, Hoechst nuclear intensity, 48 h; Potency, µM (doses to about 46.1 µM), for inactives: at the highest dose activity, positive = re-replication, actives largely listed as activators; hit rate 2.9% among 350,000; further: % of control where 0% means no effect; nearly all actives have a fitted effect of over 50% in size
* marks the source's active call; other numbers are inactive results; i = inactive; ? = inconclusive; nt = not tested or not shown. This is a sample that favours compounds with a hit; in the whole collection about 10% have one here. The call rests on the fitted dose curve; in most records, active means well fitted curve in the direction sought with a large enough effect; inconclusive means small, poorly fitted or top-dose-only effect, or another doubt; inactive means no such curve, though single readings can be large; an effect the other way counts as inactive or inconclusive. Potency means the concentration at half of the fitted maximal effect.

SMILES | SW480 rerep | RORg inh | KB-3-1 cytotox | KB-V1 MDR tox | VP16 counter | MCF10A rerep
c1cc2c(cc1C1CCCCC1)c1c3n2CCN=C3CCC1 | 21µM* | 24% | ? | ? | 2% | 16µM*
COc1ccc(C)cc1NC(=O)c1nnn(Cc2cccc(F)c2)c1N | 20% | -17% | ? | i | -10% | 27%
COc1ccc(NS(=O)(=O)c2cccc(C(=O)N/N=C/c3c(F)c(F)c(F)c(F)c3F)c2)cc1 | ? | nt | i | i | nt | 18µM*
Cc1ccc(NC(=O)Cn2nnc(-c3ccccc3NC(=O)c3cccs3)n2)cc1 | 3.7µM* | 10% | 1µM* | 1.3µM* | 3% | 6.5µM*
CC(=O)N1CCc2cc(Br)cc(S(=O)(=O)CCC(=O)N3CCN(c4ccccc4)CC3)c21 | nt | nt | i | i | nt | nt
C=CCOc1nc2c(c(=O)n(C)c(=O)n2C)n1Cc1ccccc1 | ? | ? | ? | 8.2µM* | -21% | -1%
O=C(Nc1ccc(-n2cccn2)cc1)C1CCCCN1Cc1cccc2c1OCO2 (centres undefined) | ? | 9% | 4.1µM* | ? | -4% | 3.7µM*
COC(=O)[C@@]1(Cc2ccccc2)[C@H]2c3cc(C(=O)N4CCCC4)n(Cc4ccc(OC)c(OC)c4)c3C[C@H]2CN1C(=O)c1ccccc1 | nt | 3% | nt | nt | -12% | nt
CCOC(=O)Cc1csc(NC(=S)NC(=O)c2ccc(F)cc2)n1 | 2% | 11µM* | i | i | ? | 3%
O=C(NN=Cc1cc([N+](=O)[O-])ccc1O)c1cccc2ccccc12 | ? | nt | ? | ? | nt | 0%
COc1ccc(OCC(=O)N2c3ccc(C)cc3C3CN(C)CCC32)cc1 (centres undefined) | 14% | 1% | i | i | 2% | -5%
O=C1C(=C(I)I)c2ccccc2-c2ccccc21 | 5.8µM* | nt | ? | 15µM* | nt | ?
CC1=NN(c2ccccc2)C(=O)C1=Cc1ccccc1 | nt | nt | i | ? | nt | nt
O=C(C[n+]1cccc2cccc(O)c21)c1ccc(Cl)cc1 | nt | nt | i | i | nt | nt
O=C(O)c1cccc(N2C(=O)CSC2=S)c1 | 2% | -42% | i | i | 5% | ?
Cc1ccccc1Oc1nc2c(c(=O)n(C)c(=O)n2C)n1Cc1ccc(Br)cc1 | nt | nt | i | i | nt | nt
C/C(=N\NC(=S)NCCc1ccccc1)c1ccc(Cl)cc1 | nt | 3.5µM* | i | i | 3.2µM* | 12%
CCn1ccnc1CN(C)Cc1cn(-c2ccccc2)nc1-c1ccc(OC)cc1F | 30% | 3.5µM* | i | i | ? | 13%
Cc1cc(C)cc(Oc2ccccc2/C=N\O)c1 | 0% | ? | i | i | 11µM* | 3%
COCCCNC(=S)NCCNc1nc2cc(C)cc(C)c2cc1C#N | 10% | 8.9µM* | i | ? | ? | 2%
O=C(/C=C/c1cn(CC(O)CN2CCCCC2)c2ccccc12)c1cccs1 (centres undefined) | 21µM* | 2% | ? | 23µM* | -26% | 23µM*
Brc1ccc2nc3c(n2c1)CCCC3 | -7% | 13µM* | i | i | ? | -47%
Cc1cccc(C(=O)N/N=C/c2ccccn2)c1 | -6% | 6.3µM* | i | i | 14µM* | 13%
COc1ccc(CNC(=O)Cn2c(SCC(=O)Nc3ccc(C)c(C)c3)nc3ccccc32)cc1 | nt | nt | ? | i | nt | nt
Cn1c(NCCCN2CCOCC2)nc2c1c(=O)n(Cc1ccc(Cl)cc1)c(=O)n2C | -1% | 4% | i | 18µM* | -20% | 19%
CCOc1cc(Br)cc(/C=N/NC(=O)c2cccnc2)c1O | ? | 0.79µM* | ? | i | 1µM* | ?
